From PubChem BioAssay (NCATS)
Values joined by “and” are separate entries in the source; they are usually repeats but may differ in a detail not shown here. Equal entries are not always repeated. Inconclusive results are not listed. Where a call stands in place of a potency, no number is given. Some structures have more than one record in an assay (separate samples or runs), and their calls can disagree. Active and inactive are the calls of the source. Calls come from the whole dose curve; as a rule, active = well fitted inhibition curve with a large enough effect; inconclusive = small, poorly fitted or top-dose-only effect; inactive = no such curve, though single readings can be large or run the other way.

Assay: Primary qHTS for inhibitors of nuclear receptor binding SET domain protein 2 (NSD2) in an RCH-ACV wild type WT cells (2C) (AID 1645877); note: nearly all actives have a fitted effect of over 70% in size
Details: RCH-ACV (leukaemia line) NSD2 WT (2C) viability, CellTiter-Glo, 72 h; series mostly up to 44.9 µM
Potency is the fitted concentration of half-maximal effect.

SMILES | Potency
Cc1c(Cc2ccc3ccccc3n2)c2cc(F)ccc2n1CC(=O)O | inactive
CC(C)N(CCCNC(=O)Nc1ccc(C(C)(C)C)cc1)C[C@H]1O[C@@H](n2ccc3c(N)ncnc32)[C@H](O)[C@@H]1O | inactive and 18.6 µM (active)
CC(=O)NC(Cc1c[nH]c2ccccc(=O)c12)C(=O)O (stereo unspecified) | inactive
CNc1nc(C)nc(N[C@H]2CCC[C@@H](C(=O)NCc3ccc(C#N)cc3C(F)(F)F)C2)n1 | inactive
Cc1cccc(-c2nn3c(c2-c2ccnc4ccc(C(N)=O)cc24)CCC3)n1 | inactive
O=C(O)CC1CCC(c2ccc(-c3ccc(Nc4ccc(C(F)(F)F)nc4)cn3)cc2)CC1 (stereo unspecified) | inactive
N#Cc1ccc(C2CCCc3cncn32)cc1 (stereo unspecified) | inactive
C=C1C[C@@]2(O)O[C@@]3(C[C@H]2C(C)C)[C@@H](C)CC[C@@H]13 | inactive
COc1cccc2c1c(O)c(C(=O)N(C)c1ccc(C(F)(F)F)cc1)c(=O)n2C | inactive
COc1ccc(CC(NC(C)=O)C(=O)O)cc1 (stereo unspecified) | inactive
CCc1cccc2c3c([nH]c12)[C@@](CC)(CC(=O)O)OCC3 | inactive
